Here are results for 40 compounds from PubChem BioAssay (EPA / NIEHS).

By AC50 is commonly meant the concentration at which the activity in the assay is half-maximal.

The structures appear in SMILES notation. Several values for one entry are separate records, joined by “and”; a condition that tells them apart may be missing. Identical values can stand only once. Activity calls are given as the source filed them. How the source made its calls: active means hit-call score of the fitted dose curve at least 0.9, where 1 is the maximum; inactive means score below 0.9.

Read-out in this test: Intercellular Adhesion Molecule 1 (ICAM1), ICAM1 (gene 3383)
The test can be described thus: BSK_BF4T_ICAM1: BioMAP Diversity Plus: BF4T Assay for Intercellular Adhesion Molecule 1 (ICAM1) Biomarker Activity (AID 2284260). The note with it: primary human bronchial epithelial cells with fibroblasts. How it is done: BSK_BF4T is a cell-based, multiplexed-readout assay that uses bronchial epithelial cells and dermal fibroblasts, a human vascular primary cell, with measurements taken at 24 hours after chemical dosing in a microplate: 96-well plate.BSK_BF4T_ICAM1 is an assay component measured in the BSK_BF4T assay. It measures ICAM-1 antibody related to regulation of gene expression using ELISA technology.Data from the assay component BSK_BF4T_ICAM1 was analyzed at the endpoint, BSK_BF4T_ICAM1, in the positive analysis fitting direction relative to DMSO as the negative control and baseline of activity. Using a type of binding reporter, gain or loss-of-signal activity can be used to understand protein changes. To generalize the intended target to other relatable targets, this assay endpoint is annotated to the 'cell adhesion molecules' intended target family, where the subfamily is 'Immunoglobulin CAM'.
The levels of cell surface (or secreted, indicated by the prefix "s") biomarker endpoints were measured by ELISA. Overt cytotoxicity to cells in confluent adherent cultures (all systems other than the BT system) was assessed by measuring total protein levels using sulforhodamine B (SRB) staining in parallel cultures at the time of biomarker measurements, indicated as SRB endpoints. For proliferation assays for adherent cell types, individual cell types are cultured at sub-confluence and relative cell numbers quantified by SRB staining at time points optimized for each system (48 h: 3C and CASM3C systems; 72 h: BT and HDF3CGF systems; 96 h: SAg system). SRB was performed by staining cells with 0.1% SRB after fixation with 10% TCA and reading wells at 560 nm.Viability and proliferation of PBMC (T cells) was quantified by Alamar Blue reduction for the SAg and BT systems. For PBMC viability (referred to as PBMC Cytotoxicity within the assay endpoint names), cells were plated (75,000/well in a 96-well plate) and then chemical samples added for 1 h before addition of activators, SEB and TSST-1 (20 ng/mL final concentration each). Cells were incubated for 90 h. Then, Alamar Blue (20 uL/well) (Invitrogen, Cat DAL1100) was added for 6 h, and the plates were read with a fluorescence microplate reader at 546/580 nm (excitation/emission). For PBMC proliferation, cells were plated and activated as above but incubated for only 16 h prior to addition of Alamar Blue. Plates were read after 6 h.
`C=CC(=O)OCCC(F)(F)C(F)(F)C(F)(F)C(F)(F)F`: the outcome was inactive.

Regarding `O=C(O)C(F)(F)C(F)(F)C(F)(F)OC(F)(C(F)(F)F)C(F)(F)F`, the result was inactive.

Consider `O=C(O)C(F)(F)C(F)(F)C(F)(F)C(=O)O`, for which the outcome was inactive.

For `O=C(Cl)C(F)(F)C(F)(F)C(F)(F)C(F)(F)C(F)(F)C(F)(F)C(F)(F)F`, the outcome was inactive.

Consider `FC(F)(F)C(F)(F)C(F)(F)CC1CO1` (stereo not given), for which the outcome was inactive.

Regarding `OC(O)C(F)(F)C(F)(F)F`, the result was inactive.

Turning to `O=C(O)C(F)(F)C(F)(F)C(F)(F)C(F)(F)C(F)(F)C(F)(F)C(F)F`, the result was inactive.

In the case of `O=S(=O)(Cl)C(F)(F)C(F)(F)C(F)(F)C(F)(F)C(F)(F)C(F)(F)C(F)(F)C(F)(F)F`, the outcome was inactive.

On to `COC(F)(C(F)F)C(F)(F)F` (stereo not given), for which the result was inactive.

On to `CCN(CCO)S(=O)(=O)C(F)(F)C(F)(F)C(F)(F)C(F)(F)C(F)(F)C(F)(F)C(F)(F)C(F)(F)F`, for which the outcome was inactive.

`OCC(O)CC(F)(F)C(F)(F)C(F)(F)C(F)(F)F` (stereo not given): the result was inactive.

With `O=C(O)CCC(F)(F)C(F)(F)C(F)(F)F`, the outcome was inactive.

As to `C[Si](Cl)(Cl)CCC(F)(F)C(F)(F)C(F)(F)C(F)(F)C(F)(F)C(F)(F)F`, the result was inactive.

Regarding `CO[Si](C)(CCC(F)(F)C(F)(F)C(F)(F)C(F)(F)C(F)(F)C(F)(F)F)OC`, the outcome was inactive.

Turning to `OCCCC(F)(F)C(F)(F)C(F)(F)C(F)(F)C(F)(F)C(F)(F)C(F)(F)C(F)(F)F`, the concentration at half-maximal activity (AC50) was 23.2 µM (active) and 34.2 µM (active).

Consider `OCC(F)(F)C(F)(F)C(F)(F)C(F)(F)C(F)(F)C(F)(F)CO`, for which the result was inactive.

As for `CNS(=O)(=O)C(F)(F)C(F)(F)C(F)(F)C(F)(F)C(F)(F)C(F)(F)C(F)(F)C(F)(F)F`, the result was inactive.

As for `FC(F)(F)C(F)(F)C(F)(F)C(F)(F)C(F)(F)C(F)(F)CC[Si](Cl)(Cl)Cl`, the result was inactive.

In the case of `NC(O)(C(F)(F)F)C(F)(F)F`, the outcome was inactive.

As for `O=C(O)C(F)(F)C(F)(F)C(F)(F)OC(F)(F)F`, the result was inactive.

Turning to `O=C(O)C(F)(F)OC(F)(F)C(F)(F)OC(F)(F)C(F)(F)OC(F)(F)F`, the result was inactive.

Consider `NS(=O)(=O)C(F)(F)C(F)(F)C(F)(F)C(F)(F)C(F)(F)C(F)(F)F`, for which the outcome was inactive.

With `OCCCCC(F)(F)C(F)(F)C(F)(F)C(F)(F)F`, the outcome was inactive.

For the compound `OCC(F)(F)C(F)(F)C(F)(F)CO`, the result was inactive.

For `O=C(O)CCC(F)(F)C(F)(F)C(F)(F)C(F)(F)C(F)(F)C(F)(F)C(F)(F)F`, the outcome was inactive.

With `CCOC(=O)CC(=O)C(F)(F)C(F)(F)F`, the outcome was inactive.

For the compound `NC(=O)C(F)(F)C(F)(F)C(F)(F)C(F)F`, the result was inactive.

In the case of `FC(F)(F)C(F)(F)C(F)(F)C(F)(F)C(F)(F)C(F)(F)C(F)(F)CCI`, the outcome was inactive.

As to `NCC(F)(F)C(F)(F)C(F)(F)C(F)(F)C(F)(F)C(F)(F)C(F)(F)C(F)(F)F`, the outcome was inactive.

With `NC(=O)C(F)(F)C(F)(F)C(F)(F)C(F)(F)C(N)=O`, the result was inactive.

`OCC(O)CC(F)(F)C(F)(F)C(F)(F)C(F)(F)C(F)(F)C(F)(F)C(F)(F)C(F)(F)F` (stereo not given): the outcome was inactive.

In the case of `NC(=O)C(F)(F)C(F)(F)C(F)(F)C(F)(F)C(F)(F)C(F)(F)C(F)(F)F`, the outcome was inactive.

Take `C=CC(=O)OCC(F)(F)C(F)(F)C(F)(F)COC(=O)C=C`: the half-maximal activity concentration (AC50) is 7.12 µM (active) and 9.76 µM (active).

Regarding `O=C(F)C1(F)C(F)(F)C(F)(F)C(F)(F)C(F)(F)C1(F)F`, the result was inactive.

Turning to `NCC(F)(F)C(F)(F)C(F)(F)C(F)(F)C(F)(F)C(F)(F)F`, the result was inactive.

As for `O=S(=O)(O)CCC(F)(F)C(F)(F)C(F)(F)C(F)(F)F`, the result was inactive.

Take `C=CC(=O)OCC(F)(F)C(F)(F)C(F)(F)C(F)(F)C(F)(F)C(F)(F)C(F)(F)C(F)F`: the result was inactive.

Turning to `C=C(C)C(=O)OCC(F)(F)C(F)(F)C(F)(F)C(F)F`, the outcome was inactive.

Turning to `NC(=O)C(F)(F)C(F)(F)C(F)(F)F`, the result was inactive.

As for `OCC(F)(F)C(F)(F)C(F)(F)C(F)(F)C(F)(F)C(F)(F)C(F)(F)C(F)(F)CO`, the AC50 was 16.4 µM (active) and 12.2 µM (active).
